91 compounds from ChEMBL document CHEMBL3988442, “University of Dundee, Small-Polar-MMV Screening Library” (2021) can be followed below.

About 950 (1.4%) of roughly 69,000 compounds showed an effect of 50% or more. Many of the other results were omitted from the sample, so strong results are more common in it than they were.

For this assay, the system named is Mycobacterium tuberculosis. The assay is described as follows: Cornell M. t heat shock assay. Also: in the data most compounds retested in dose-response had high values. The assay is classed as functional, organism-based. Set-up: dose or concentration left out as unconfirmed.
As for `O=C(O)C(F)(F)F.c1cnc(NC2COC3(CCN(Cc4cc[nH]n4)CC3)C2)nc1` (stereo unspecified), the “Percent Effect” value is given as -22.6%.

Consider `Cc1nc(CN2CCCC(N(C)c3cnc4ccccc4n3)C2)no1` (stereo unspecified), for which the “Percent Effect” value is listed as 68.17%.

Turning to `COc1cccc(CNC2CCc3ccc(C)cc32)n1` (stereo unspecified), the “Percent Effect” value was 6.41%. To `Cc1cnc(NC(=O)c2cccc(CN(C)Cc3snnc3C)c2)s1` belongs 9.507%; to `CC(NCCCN1CCCC1=O)c1ccc(F)cc1N(C)C` (stereo unspecified), 87.91%. To `CCn1nc(C)cc1C(=O)N1C[C@H]2CCC[C@@]2(COc2ccccn2)C1.O=C(O)C(F)(F)F` belongs -22.73%. For `CCNC(=O)Nc1ccc2c(ccn2CC(=O)N(CC)CC)c1`, the “Percent Effect” value was 47.91%. To `Cc1ccc(N2CCO[C@H]3CN(Cc4cccnc4)C[C@H]32)nn1.O=C(O)C(F)(F)F.O=C(O)C(F)(F)F.O=C(O)C(F)(F)F` belongs -30.09%.

On to `CCOCC1CC2(CCN(C(=O)c3ncccn3)CC2)CO1` (stereo unspecified), for which the “Percent Effect” value is recorded as -17.44%. Then `COc1ccc(-c2cnc(N)nc2C2CCCNC2)cc1.Cl` (stereo unspecified), with 9.716%; and `CCC(CN1CCCC1)NC(=O)C1(c2cccc(F)c2)CC1.O=C(O)CC(O)(CC(=O)O)C(=O)O` (stereo unspecified), with -3.287%. For the compound `COCCNC(=O)[C@@]12CCO[C@@H]1CCN(Cc1cc(C)on1)C2.O=C(O)C(F)(F)F`, the “Percent Effect” value came to -5.953%. Then `COc1ccccc1N1CCN(C(=O)Cn2nc(C)cc2C)CC1(C)C`, with 8.115%; and `CC(C(N)=O)N(C)CCCc1cc(-c2ccc(F)cc2)n(C)n1` (stereo unspecified), with 22.06%; and `C[C@H](N)Cn1nc(-c2cccs2)oc1=O.Cl`, with -14.47%.

`Cc1ccsc1C(=O)N1C[C@@H]2CN(Cc3ccoc3)CCO[C@@H]2C1.O=C(O)C(F)(F)F`: the “Percent Effect” value is -4.487%.

On to `Cn1cc(-c2csc(N3CCCCCC3)n2)cn1`, for which the “Percent Effect” value is 70.2%. Then `CCN(CC)C1CCN(C(=O)c2cc3cc(C)cc(C)c3nc2C)CC1.Cl`, with 6.865%; and `CCc1cc(NC2CCN(S(C)(=O)=O)CC2)n2nc(C)c(C)c2n1`, with 105.8%; and `OCC1CCCN1c1cc(N2CCN(c3ccccn3)CC2)ncn1` (stereo unspecified), with 0.3449%. In the case of `CN(C)c1ccnc(C2CCCN2)n1.Cl` (stereo unspecified), the “Percent Effect” value was determined as -9.101%. As to `Cc1cccc(CN2CC[C@H]3[C@H]2CCN3Cc2cnn(C)c2)n1.O=C(O)C(F)(F)F.O=C(O)C(F)(F)F.O=C(O)C(F)(F)F`, the “Percent Effect” value amounted to -12.06%. Then `c1ccc(Oc2cccc(OC34CCCN(CC3)C4)c2)cc1` (stereo unspecified), with 91.1%.

Turning to `CCOCC(=O)Nc1nccn1Cc1ccccc1Cl`, the “Percent Effect” value stood at 94.36%.

Take `CN(CCOc1cccc(F)c1)CC(=O)Nc1ccncc1`: the “Percent Effect” value was -17.11%.

As to `CNC(=O)NC(=O)CCN1CCN(c2nccs2)CC1`, the “Percent Effect” value was 23.87%. Then `Cc1cn2c(n1)C(CNCc1ccc(C)s1)CCC2` (stereo unspecified), with -22.18%. In the case of `Cc1cc(-n2cnnn2)n2ncnc2n1`, the “Percent Effect” value is recorded as -4.919%. To `Cc1ccc(CN2CCO[C@H]3[C@H](OCc4cccnc4)CC[C@@H]32)o1.O=C(O)C(F)(F)F.O=C(O)C(F)(F)F` belongs 17.99%; to `CCn1c(CN(C)C)nnc1C1CCN(c2ccnc(C)c2)CC1`, 105.5%; to `CNC(=O)CN1CC[C@H]2CN(C(=O)c3ccc(C)cc3)C[C@H]2C1.O=C(O)C(F)(F)F`, -25.29%. Then `CCOCC1CN(Cc2cnn(C)c2)Cc2nn(CC3CC3)cc21.O=C(O)C(F)(F)F` (stereo unspecified), with 2.131%; and `CCCc1cc(=O)n(CC(=O)NC(C)C)c(-n2nc(C)cc2C)n1`, with 96.11%; and `Cc1ccsc1CN1CCn2c(COc3cccnc3)cnc2C1C.O=C(O)C(F)(F)F.O=C(O)C(F)(F)F` (stereo unspecified), with 9.479%. To `CCCN1CCC(c2nc3ccc(-c4ccccc4)cn3n2)CC1.O=C(O)C(F)(F)F` belongs -8.011%; to `O=C(C1CC(F)(F)C1)N1C[C@@H]2CN(CC3CCCC3)CCO[C@@H]2C1.O=C(O)C(F)(F)F`, -23.11%; to `Clc1ccc(Cc2nc(CNCCn3cccn3)cs2)cc1`, 102.1%. Take `Cl.NCCc1cc(N2CCOCC2)nc(NC2CC2)n1`: the “Percent Effect” value amounted to -1.001%. Then `CCC(C)Oc1ccc(CNCCNC(C)=O)cc1Cl` (stereo unspecified), with -0.254%; and `CCCc1cc(=O)[nH]c(-c2ccccc2CN(C)CCC(C)C)n1`, with -7.876%. As to `CN1CCN(S(=O)(=O)c2ccccc2)Cc2cccnc21.O=C(O)C(F)(F)F`, the “Percent Effect” value was 19.11%.

Turning to `CO[C@H]1CCN(C(=O)c2ccsc2)[C@@H]2CN(CC3CC3)C[C@H]12.O=C(O)C(F)(F)F`, the “Percent Effect” value is -4.831%. As for `Cc1cc(-c2cnn(CCNC(=O)c3cnn(C)c3)c2C2CC2)on1`, the “Percent Effect” value is -6.591%. To `CCn1nc(C)c2nc(C)nc(NCCCn3cccn3)c21` belongs -3.879%; to `COc1ncc(-c2cc(NC3CCCC3)nc3[nH]ccc23)c(OC)n1`, 102%; to `COc1coc(CN2CCCC(CCc3ccc(F)cc3)C2)cc1=O` (stereo unspecified), -2.405%. To `Cc1ccc(C(=O)N2CCn3c(COCC4CC4)cnc3C2C)nc1.O=C(O)C(F)(F)F` (stereo unspecified) belongs -9.703%; to `CC(C)c1n[nH]c(C(=O)Nc2cc[nH]n2)c1Br`, 4.113%. Then `COc1cccc(Nc2nc(N3CCCC3)nc3c2CNCC3)c1.Cl`, with 69.1%; and `COc1cc(CN2CCn3c(CO)nnc3C2)ccc1OC(C)C.O=C(O)CC(O)(CC(=O)O)C(=O)O`, with -10.49%.

Turning to `Cn1ccc(C(=O)N2CCC3(CCN3c3ncccn3)C2)n1.O=C(O)C(F)(F)F` (stereo unspecified), the “Percent Effect” value worked out at 24.82%. Then `O=C(CN1CCOC(CNc2cccnn2)C1)N1CCCCC1` (stereo unspecified), with 57.16%; and `NC(=O)Cn1c(SCc2noc(-c3ccsc3)n2)nnc1C1CC1`, with -1.649%; and `CN(C)CCN1CCO[C@@H]2CN(C(=O)c3cccs3)CC[C@@H]2C1.O=C(O)C(F)(F)F.O=C(O)C(F)(F)F`, with -0.5819%.

As to `O=C(c1cc(COc2ccc3c(c2)OCO3)[nH]n1)N1CCOCC1`, the “Percent Effect” value came to 27.44%.

`COCCN1Cc2nccn2CC(COCc2csc(C)n2)C1.O=C(O)C(F)(F)F.O=C(O)C(F)(F)F` (stereo unspecified): the “Percent Effect” value is reported as 2.482%. To `CCC(=O)N1CCN(C(=O)Cn2cccn2)CC1` belongs 62.88%. Consider `Cc1nc2[nH]cnc(NCCCN3CCOCC3)c-2n1`, for which the “Percent Effect” value was -13.88%. Then `Cc1nc(C)n(CC2CCCN2Cc2cn3ccsc3n2)n1` (stereo unspecified), with 52.44%.

`COCC1CN(CC2CC2)Cc2nccn2C1.O=C(O)C(F)(F)F` (stereo unspecified): the “Percent Effect” value worked out at -7.797%. To `CCc1c(C)sc2ncnc(N3C[C@H](O)[C@@H](N4CCCC4)C3)c12` belongs 59.45%; to `Cl.Fc1ccccc1CNc1ccnc(C2CCNCC2)c1`, -7.114%; to `CN(C)c1ccc(CNCc2cnc(N3CCOCC3)nc2)cn1.Cl`, -4.55%. Turning to `CCCOc1ccccc1CN[C@@H]1CCC[C@H]1Cc1cc(C)no1.O=C(O)CC(O)(CC(=O)O)C(=O)O`, the “Percent Effect” value came to -26.27%. Turning to `O=C(c1cc[nH]n1)N1CCc2ncnc(NCc3ccccn3)c2CC1`, the “Percent Effect” value is given as -1.441%. To `O=C(O)C(F)(F)F.O=C(c1ccncc1F)N1CCc2onc(COc3cccnc3)c2C1` belongs 2.972%; to `Cc1nn(-c2cc(Cl)cc(Cl)c2)c(C)c1CCC(=O)O`, 19.8%; to `CN1C(=O)CC(N(C)Cc2nc3ccccc3c(=O)[nH]2)C1=O` (stereo unspecified), 15.14%. Then `Cc1cnc(Nc2cccc(C3CCCN3C(=O)CO)n2)s1` (stereo unspecified), with -6.272%; and `Cc1nc2c(c(N3CCN(c4ncccc4C(N)=O)CC3)n1)CCNC2`, with 6.854%. To `CCN(CC)Cc1nc2c(o1)CN(S(=O)(=O)c1cccs1)C2.O=C(O)C(F)(F)F` belongs 10.46%. On to `Cc1noc(C)c1CN1CC[C@H]2OCC[C@@]2(C(=O)N(C)C)C1.O=C(O)C(F)(F)F`, for which the “Percent Effect” value was -9.212%. Then `COc1ccc(Cl)cc1CS(=O)(=O)Cc1nc(C)no1`, with 62.62%; and `O=C(NCCCN1CCOCC1)c1ccc(-n2ccc3ccccc32)s1`, with 14.99%. Then `Cl.O=C(NCc1ccc(Cl)cc1)N1CCN(CC(O)C2CC2)CC1` (stereo unspecified), with 7.084%; and `CN(C)CCNCCC(Cc1ccccc1)C1CCOC(C)(C)C1.O=C(O)C(=O)O` (stereo unspecified), with -22.2%.

With `CC(C)c1cc(=O)[nH]c(C(C)(C)N)n1.Cl`, the “Percent Effect” value is -1.854%. To `Cc1cc(NCCNc2cccnc2)nc(-c2ccccc2O)n1` belongs 65.56%. To `O=C(NC1CC1)[C@@H]1CCO[C@@H]2CCN(Cc3ccsc3)C[C@H]21.O=C(O)C(F)(F)F` belongs -0.7242%; to `O=C(O)C(F)(F)F.O=C(c1ccco1)N1CCOCC2(C1)CN(c1cccnc1)C(=O)CO2` (stereo unspecified), -36.47%. In the case of `Cc1cccc(N2CC[C@@H]3CN(C(=O)c4ccco4)CCO[C@@H]3C2)n1.O=C(O)C(F)(F)F`, the “Percent Effect” value was found to be 6.087%. To `Cc1cccc(N2CCC3(CCCN(C(=O)c4cccnc4)C3)C2)n1.O=C(O)C(F)(F)F.O=C(O)C(F)(F)F` (stereo unspecified) belongs -32.42%; to `COc1ccc(CNC(c2cccc(F)c2)c2cnn(C)c2)cc1` (stereo unspecified), -3.342%.

`O=C(O)C(F)(F)F.O=C1[C@H]2CN(CC3CC3)C[C@H]2CN1c1ccsc1`: the “Percent Effect” value is 20.81%. Then `O=C1NCCCCC1NC(=O)N1CCCc2cc(F)ccc21` (stereo unspecified), with -1.562%; and `CCn1cncc1CN1CCN(CC2(c3ccc(C)cc3)CC2)CC1.Cl`, with -24.04%. Then `CCN(CC)S(=O)(=O)N1CC[C@H](c2ccccc2)[C@H]2NCCCC[C@H]21.Cl`, with -6.669%; and `Cc1cc(C[C@@H]2COC[C@H]2NCc2ccc(Cl)c(Cl)c2)on1.O=C(O)CC(O)(CC(=O)O)C(=O)O`, with -20.39%. To `O=c1[nH]c(-c2ccncc2)nc2c1CCN(S(=O)(=O)N1CCCC1)C2` belongs -2.171%; to `CCCn1cnnc1CNC(=O)C1COc2cc(OC)ccc2C1` (stereo unspecified), -11.02%; to `Cn1cc(N2C(=O)CC[C@@H]3[C@H]2CCN3CCc2ccccc2)cn1.O=C(O)C(F)(F)F.O=C(O)C(F)(F)F`, -25.96%.
